IL1B secr inh: blocks inflammasome-driven IL-1 beta release. THP-1 LPS/ATP IL-1B secretion, AlphaLISA, 16 h; hits give low values. activity change, % at 57.5 µM. hit rate 4.7% among 360,000. AID 743279; in the data active means activity change below about -50%; inconclusive means mostly about -30% to -49%
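Secreted IL-1B measured by AlphaLISA bead assay after 16 h compound exposure of THP-1 cells; compounds (final up to 57.5 uM) added 1 h before LPS (250 ng/mL) and ATP (1.25 mM) stimulation; lower signal means less secretion.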
TDP1 cell noCPT: qHTS for Inhibitors of human tyrosyl-DNA phosphodiesterase 1 (TDP1): qHTS in cells in absence of CPT; hit rate 15% among 420,000; DT40 Tdp1-/- hTDP1 cells, no CPT, ATP luminescence, 48 h; Potency, µM (highest dose often 46.2 µM), inactives show top-dose activity change, negative = growth inhibition, actives largely listed as inhibitors; further: potency means the concentration at half of the fitted maximal effect; nearly all actives have a fitted effect of over 55% in size
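Camptothecin absent (DMSO only). Human TDP1-complemented DT40 knockout cells, 400 cells/well, 37 °C for minimum 48 hr; ATP measured via CellTiter-Glo, 30 min dark incubation, luminescence.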
uPA generation: inhibitors of cell surface uPA generation; cell surface uPA generation assay, qHTS; Potency, µM (series often up to 38.3 µM), for the others: at the top dose activity change, negative = inhibition, most hits filed as inhibitors; hit rate 0.31% among 330,000; active means well fitted inhibition curve with a large enough effect; inconclusive means small, poorly fitted or top-dose-only effect; inactive means no such curve, though single readings can be large or run the other way; tested in mouse RAW 264.7 cells; further: potency means the concentration at half of the fitted maximal effect; nearly all actives have a fitted effect of over 55% in size
DT40 TDP1 CPT: growth inhibition of DT40 Tdp1-/-;hTDP1 cells with camptothecin (screen for TDP1 inhibitors); chicken DT40 Tdp1-/-;hTDP1 cells + 20 nM CPT, ATP luminescence, 48 h; Potency, µM (doses to about 46.2 µM), for the others: at the top dose activity change, negative = growth inhibition, most hits filed as inhibitors; hit rate 12% among 420,000; AID 686979; further: potency means the concentration at half of the fitted maximal effect; nearly all actives have a fitted effect of over 55% in size
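Chicken DT40 Tdp1-/- cells stably complemented with human TDP1 were seeded at 400 cells/well in medium containing 20 nM camptothecin, exposed to pin-transferred compounds, and grown at 37 °C for at least 48 hr. Viability was read as ATP luminescence.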
HT1080 IDH1KD tx: kills HT-1080 cells with IDH1 knockdown; hit rate 2% among 360,000; Potency, µM (top dose mostly 46.1 µM), for the others: top-dose activity, negative = toxicity, hits mostly cytotoxic; HT-1080 IDH1 knockdown viability, ATP luminescence, 48 h;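 further: potency means the concentration at half of the fitted maximal effect; 0% = DMSO wells and -100% = cell-free medium wells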
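Assay cells: HT-1080 with IDH1 knockdown, 750 per well, RPMI/5% FBS. Exposure: 48 h at 37 °C following 2 h pre-incubation. Read: CellTiter-Glo luminescence; fitted concentration-response, curve class assigned.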
HT1080NT lethal: kills 2HG-producing HT-1080-NT fibrosarcoma cells | HT-1080-NT fibrosarcoma viability, CellTiter-Glo ATP luminescence, 48 h | Potency, µM (highest dose often 46.1 µM), for the others: at the top dose activity, negative = less viability, usual class: cytotoxic | hit rate 1.6% among 360,000 | AID 686970;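 further: NT is the 2HG producing partner of a matched IDH1 knockdown line; potency means the concentration at half of the fitted maximal effect; 0% = DMSO-treated cells and -100% = media-only wells without cells; nearly all actives have a fitted effect of over 55% in size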
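Viability of the 2HG-overproducing fibrosarcoma line after 48 hours of compound exposure at 37 degrees C was determined by luminescence with CellTiter-Glo, and concentration-effect curves were then fitted and categorized.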
* marks the source's active call; other numbers are inactive results; i = inactive; ? = inconclusive; nt = no result shown; ! = a repeat was not active. Shown are actives, neighbours in structure and some others; about 19% of the full set was active somewhere. Unless noted, the call rests on the fitted dose curve; in most records, active means well fitted curve in the direction sought with a large enough effect; inconclusive means small, poorly fitted or top-dose-only effect, or another doubt; inactive means no such curve, though single readings can be large; an effect the other way counts as inactive or inconclusive. Unless noted, on the % scale 0 is the no-effect control and ±100 the full control effect.

SMILES	IL1B secr inh	TDP1 cell noCPT	uPA generation	DT40 TDP1 CPT	HT1080 IDH1KD tx	HT1080NT lethal
Cc1cn2c(=O)cc(COc3ccccc3NC(=O)c3ccccc3C)nc2s1	nt	?	nt	-2%	nt	nt
COCCCNC(=O)CSc1nc2cc3c(cc2c(=O)n1CCCCCC(=O)NCc1ccc(OC)cc1)OCO3	nt	-22%	nt	-8%	nt	nt
CCOC(=O)c1ccc(NC(=O)Cn2ncc3c(C)n(Cc4ccccc4F)c(C)c3c2=O)cc1	nt	-26%	nt	-8%	nt	nt
C=CCn1c(SCC(=O)c2ccc(O)c(O)c2)nnc1-c1ccc(C)cc1	7	?	?	16µM*	-9%	-9%
O=C(Nc1cc(S(=O)(=O)N2CCOCC2)ccc1N1CCCC1)c1ccccc1F	-4	2%	nt	2%	13%	7%
CC1CC(C)CN(S(=O)(=O)c2ccc3c(c2)CC(C)N3C(=O)C2CCC2)C1 (stereo not drawn)	-2	15µM*	?	23µM*	-28%	-23%
Cc1ccc(N2C(=O)c3ccc(C(=O)N4CCN(Cc5ccccc5)CC4)cc3C2=O)cc1	-6	-5%	0%	-4%	-5%	2%
COc1ccccc1Oc1cc(C#N)c(C#N)cc1-n1nnc2ccccc21	?	18µM*	nt	23µM*	?	?
O=C1CCC[C@@H]2Cc3nc4ccc(O)cc4cc3[C@@H]3CCN1[C@H]23	5	4%	-20%	10%	11%	22%
Nc1cc(=O)[nH]c2c1CCC2	nt	-13%	nt	-1%	nt	nt
COc1c(N2CCN(C(=S)NC3CC4CCC3C4)C(C)C2)c(F)cc2c(=O)c(C(=O)O)cn(C3CC3)c12 (stereo not drawn)	-12	23µM*	-14%	23µM*	16%	7%
CCCn1c(N)c(C(=O)CN(C)CC(=O)Nc2ccccc2C(F)(F)F)c(=O)[nH]c1=O	12	21µM*	-15%	15µM*	-6%	-1%
CCCN(C(=O)c1ccco1)c1nnc(-c2ccccc2C)s1	-22	?	-18%	?	-9%	-2%
COc1cc(SC)ccc1C(=O)Nc1ccccn1	-19	-29%	-17%	-12%	8%	-2%
Cn1c(SCc2ccccc2)nnc1C1CCCN(Cc2cccc3ncccc23)C1 (stereo not drawn)	nt	-27%	nt	?	nt	nt
CCC(=O)NC(c1cccs1)c1ccc2cccnc2c1O (stereo not drawn)	112	4.6µM*	?	2.9µM*	?	?
Cc1ccc(N(C)C(=O)CN(C)S(=O)(=O)c2ccc3c(c2)n(C)c(=O)c(=O)n3C)cc1	-2	10%	10%	17%	2%	5%
Nc1nc2ccc(Cl)cc2[nH]1	10	?	-2%	2%	-22%	-17%
CCN(CC)CCN(C(=O)Cn1nnc(-c2ccc(C)o2)n1)C(C(=O)NC(C)(C)C)c1cccs1 (stereo not drawn)	-11	-26%	4%	4%	1%	-2%
CC(C)(C)OC(=O)C[C@@H]1C/C=C\C[C@H](CC(=O)N(CCO)Cc2ccccc2)C(=O)N[C@@H](c2ccccc2)COC1=O	-15	?	-7%	?	2%	7%
Cc1ccc(C)c(NC(=O)CN(C)C(=O)c2ccc3[nH]c4c(c3c2)CC(C)CC4)c1 (stereo not drawn)	-54*	?	4%	?	?	?
CCOc1ccc2nc(N/C(N)=N/C(=S)Nc3cccc(C)c3)nc(C)c2c1	?	21µM*	2%	18µM*	5%	16%
C=CCc1ccccc1OCCSc1nc2ccc([N+](=O)[O-])cc2s1	-23	?	-1%	?	4%	-6%
COC(=O)C(c1ccccc1)C(C(=O)OC)c1ccccc1 (stereo not drawn)	0	-15%	-2%	3%	6%	13%
COc1ccccc1NC(=O)CN1C(=O)NC2(CCCc3ccccc32)C1=O (stereo not drawn)	-16	11%	30%	-7%	-3%	2%
SMILES	IL1B secr inh	TDP1 cell noCPT	uPA generation	DT40 TDP1 CPT	HT1080 IDH1KD tx	HT1080NT lethal
CC(=O)Nc1nc2n(n1)C(c1ccc(Cl)cc1)C=C(C)N2 (stereo not drawn)	-6	-10%	0%	3%	9%	8%
COc1cc(NC(=O)c2nnn(CC(=O)Nc3cc(C)ccc3C)c2N)cc(OC)c1	nt	-4%	nt	0%	nt	nt
COCc1c(C(=O)NC(C)c2ccc(S(N)(=O)=O)cc2)oc2ccccc12 (stereo not drawn)	8	-12%	-5%	-2%	5%	13%
COc1ccc(NC(=O)c2cc3c(-c4ccc(OC)c(OC)c4)nn(C)c3s2)cc1OC	?	21µM*	-5%	18µM*	?	?
CN(CC(=O)Nc1ccc(Cl)cc1)C(=O)CN1C(=O)C2CCCCC2C1=O (stereo not drawn)	-3	-24%	nt	-17%	?	?
Cc1ccc(Sc2ccc(NC(=O)CCN3C(=O)NC4(CCCC4)C3=O)cc2)c(C)c1	-4	?	-13%	?	?	?
COCCn1c(SCC(=O)Nc2cc(C)on2)nc2c(c1=O)SC(C)C2 (stereo not drawn)	13	?	-2%	-29%	1%	9%
CC(=O)OCC(=O)[C@@]12OC3(CCCC3)O[C@@H]1C[C@H]1[C@@H]3CCC4=CC(=O)C=C[C@]4(C)[C@@]3(F)[C@@H](O)C[C@@]12C	0	4.6µM*	?	2.3µM*!	-23%	?
CC(C)c1cccc(-c2csc(C(C)(O)c3cccc(F)c3)n2)c1 (stereo not drawn)	-21	?	nt	21µM*	?	-5%
CCN(CC)S(=O)(=O)c1ccc2[nH]c(=O)cc(C(=O)Nc3ccc(C)c(S(=O)(=O)N(CC)CC)c3)c2c1	-17	23µM*	-9%	?	?	-20%
O=C(NCc1ccc(OC(F)(F)F)cc1)c1ccc2c(c1)S(=O)(=O)c1ccccc1C2=O	-28	15µM*	-8%	23µM*	-12%	-10%
CCOc1ccccc1NC(=O)CSc1ncnc2c1oc1ccccc12	0	?	9%	29µM*	1%	-2%
CC(C)NC(=S)N/N=C1\CCCCc2ccccc21	12	21µM*	9%	?	-4%	9%
CC(C)(C)c1cc2nc(NCc3cccc(Cl)c3)ccn2n1	-19	16µM*	nt	18µM*	-24%	?
COc1ccc(CCCNC(=O)C2Cc3c(-c4ccc(NC(C)=O)cc4)ccnc3O2)cc1 (stereo not drawn)	-19	18µM*	nt	16µM*	16µM*	?
Oc1ccc(O)c(Cc2nc3ccccc3s2)c1	-55*	?	-12%	?	16µM*	?
Cc1ccc2nc(N(CCCN(C)C)C(=O)c3sc4ccccc4c3Cl)sc2c1	-91*	26µM*	-11%	16µM*	-23%	?
CC(C)C(=O)NC1CC(=O)N(c2ccc3c(c2)OCCO3)C1 (stereo not drawn)	nt	-5%	nt	-10%	nt	nt
